Data as given in PubChem BioAssay (NCATS).
Records with an inconclusive call do not appear. The source made the active and inactive calls. The call rests on the fitted dose curve; in most records, active means well fitted cell-killing curve with a large enough effect; inconclusive means small, poorly fitted or top-dose-only effect; inactive means no such curve, though single readings can be large or run the other way.

Assay: qHTS of pediatric cancer cell lines to identify multiple opportunities for drug repurposing: Primary screen for Rh41 cells (AID 1347108);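 further: luminescence drop marks cytotoxic hits; nearly all actives have a fitted effect of over 70% in size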
Conditions: Rh41 rhabdomyosarcoma viability, CellTiter-Glo luminescence, 48 h; series mostly up to 46 µM; activity change, negative = cytotoxic: at the top concentration
How it was run: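 Plated cells (500-1,000 per well, growth media) were allowed to settle for 5 hours, treated with compound dilutions for 48 hours, then lysed with CellTiter-Glo for 15 min at room temperature before luminescence reading.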

Row | SMILES | activity change, negative = cytotoxic
1 | CC(C)(C)C(=O)OCOC(=O)[C@@H]1N2C(=O)[C@@H](NC(=O)[C@H](N)c3ccccc3)[C@H]2SC1(C)C | 33.5% (inactive)
2 | CCOC(=O)c1cccnc1 | 36.5% (inactive)
3 | Cc1ccc(S(=O)(=O)NC(=O)NC2CCCCCCC2)cc1 | 23.2% (inactive)
4 | CC(=O)N(CC(O)CO)c1c(I)c(C(=O)NCC(O)CO)c(I)c(C(=O)NCC(O)CO)c1I (configuration not stated) | 18.5% (inactive)
5 | C[N+]1(C)CCCC(OC(=O)C(O)(c2ccccc2)c2ccccc2)C1 (configuration not stated) | 13.2% (inactive)
6 | CCN1CC(CCN2CCOCC2)C(c2ccccc2)(c2ccccc2)C1=O (configuration not stated) | 15% (inactive)
7 | COc1ccccc1OC(=O)Oc1ccccc1OC | 7.07% (inactive)
8 | CCOC(N)=O | 25.9% (inactive)
9 | COc1ccccc1Oc1c(NS(=O)(=O)c2ccc(C(C)(C)C)cc2)nc(-c2ncccn2)nc1OCCO | 9.81% (inactive)
10 | CC(C)CCOC(=O)c1ccc(N(C)C)cc1 | 22.8% (inactive)
11 | O=C(O)c1ccc(OCCCOc2ccc(C(=O)O)cc2)cc1 | 29.8% (inactive)
12 | CN1CCN(C(=O)C2CCCCC2)CC1 | 30.5% (inactive)
13 | CN(C/C=C/C#CC(C)(C)C)Cc1cccc2ccccc12 | 8.85% (inactive)
14 | C=CCN1C[C@H](C(=O)N(CCCN(C)C)C(=O)NCC)C[C@@H]2c3cccc4[nH]cc(c34)C[C@H]21 | 23% (inactive)
15 | O=c1[nH]c(=O)c2ccccc2o1 | 44.9% (inactive)
16 | Cc1cc(O)cc(C)c1Cl | 17.3% (inactive)
17 | CC(C)C[C@@H](N)C(=O)O | 19.6% [at 16.1 µM] (inactive)
